Data reported in PubChem BioAssay (NCATS).
Results filed as inconclusive are left out. Active and inactive are the calls of the source. Calls follow the shape of the dose curve; as a rule, active = well fitted inhibition curve with a large enough effect; inconclusive = small, poorly fitted or top-dose-only effect; inactive = flat fitted curve, though single readings scatter.

Biological target: Luciferin 4-monooxygenase (Photinus pyralis) (UniProt P08659)
Assay: Biochemical firefly luciferase enzyme assay for NPC (AID 624030);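 also: purified P. pyralis luciferase at 10 nM with luciferin and ATP substrate; 0% = DMSO and -100% = full luciferase inhibition by PTC124 control; nearly all actives have a fitted effect of over 70% in size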
Settings: purified P. pyralis luciferase, luminescence, 5 min; series mostly up to 58.6 µM; activity change, negative = inhibition: at the top concentration
In short: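 Purified P. pyralis luciferase at 10 nM in 50 mM Tris Acetate (final), luminescence read within 5 minutes of enzyme addition to compounds. Activity normalised to PTC124 versus DMSO; concentration-response curves classed by r2, magnitude and activity.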

Luciferin 4-monooxygenase (Photinus pyralis), sequence (P08659 whole entry, looked up): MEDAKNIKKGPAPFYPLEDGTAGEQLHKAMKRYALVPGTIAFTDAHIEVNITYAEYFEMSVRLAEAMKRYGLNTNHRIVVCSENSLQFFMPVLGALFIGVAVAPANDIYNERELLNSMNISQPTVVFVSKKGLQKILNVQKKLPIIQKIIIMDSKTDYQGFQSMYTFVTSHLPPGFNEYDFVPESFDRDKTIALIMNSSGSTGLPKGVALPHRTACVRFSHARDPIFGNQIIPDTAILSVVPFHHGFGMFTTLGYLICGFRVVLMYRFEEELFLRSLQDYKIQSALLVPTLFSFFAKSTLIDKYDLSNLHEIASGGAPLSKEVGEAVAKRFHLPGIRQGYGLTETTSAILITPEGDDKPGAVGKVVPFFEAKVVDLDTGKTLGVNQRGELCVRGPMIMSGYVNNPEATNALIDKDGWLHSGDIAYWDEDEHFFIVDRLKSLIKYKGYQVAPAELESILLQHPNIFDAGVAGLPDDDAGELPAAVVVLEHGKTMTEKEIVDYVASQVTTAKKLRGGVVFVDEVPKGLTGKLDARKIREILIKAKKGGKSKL

**Q.** COc1ccc(C[C@H](C)NC[C@@H](O)c2ccc(O)c(NC=O)c2)cc1 was tested. Which “activity change, negative = inhibition” value did it give?
**A.** 2.61% (inactive)

**Q.** How did the “activity change, negative = inhibition” value turn out when Oc1ccc(Cl)c2c1CCC2 was run?
**A.** -6.04% (inactive)

**Q.** For CCOc1cc(-c2nccc3cc(OC)c(OC)cc23)cc(OCC)c1OCC, which “activity change, negative = inhibition” value is on record?
**A.** -0.0359% (inactive)

**Q.** Which “activity change, negative = inhibition” value does the source give for CCC(=O)c1ccc2c(c1)N(CCCN1CCN(CCO)CC1)c1ccccc1S2 here?
**A.** 8.34% (inactive)

**Q.** CCCCCCCCCCCCCC(=O)OCC(COP(=O)([O-])OCC[N+](C)(C)C)OC(=O)CCCCCCCCCCCCC (stereo not given) was tested. Which “activity change, negative = inhibition” value did it give?
**A.** 0.845% (inactive)

**Q.** CC(=O)N[C@@H](C=O)[C@@H](O)[C@H](O)[C@H](O)CO was tested. Which Potency did it give?
**A.** inactive

**Q.** CCN(CC)CCC(=O)N1c2ccccc2Sc2ccc(Cl)cc21 was tested. Which “activity change, negative = inhibition” value did it give?
**A.** 7.86% (inactive)

**Q.** For CCN(CC)C(=S)S, which “activity change, negative = inhibition” value is on record?
**A.** -7.57% (inactive)

**Q.** Which “activity change, negative = inhibition” value does the source give for C=CC[C@@H]1/C=C(\C)C[C@H](C)C[C@H](OC)[C@H]2O[C@@](O)(C(=O)C(=O)N3CCCC[C@H]3C(=O)O[C@H](/C(C)=C/[C@@H]3CC[C@@H](O)[C@H](OC)C3)[C@H](C)[C@@H](O)CC1=O)[C@H](C)C[C@@H]2OC here?
**A.** -1.17% (inactive)

**Q.** How did the “activity change, negative = inhibition” value turn out when CC12CCC(C[N+](C)(CCC[N+](C)(C)C)C1)C2(C)C (stereo not given) was run?
**A.** -0.826% (inactive)
